# Source: PubChem BioAssay AID1490 (National Center for Advancing Translational Sciences (NCATS), 2009)
# Hit rate of the full screen: of about 310,000 compounds, about 11,000 (3.5%) were called active. Another 4% or so got no clear call; they are omitted. The call rests on the fitted dose curve; in most records, active means well fitted inhibition curve with a large enough effect; inconclusive means small, poorly fitted or top-dose-only effect, or another doubt; inactive means no such curve, though single readings can be large or run the other way. The full list was thinned out, with actives kept by preference.
# Molecular target: 4'-phosphopantetheinyl transferase ffp (Bacillus subtilis) (UniProt Q9F4F7)
# Assay: qHTS Assay for Inhibitors of Bacillus subtilis Sfp phosphopantetheinyl transferase (PPTase);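 further: the enzyme is Sfp with the accession as filed and its product quenches rhodamine fluorescence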;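 on largest response in the series, negative = inhibition: 0% = enzyme reaction without inhibitor and -100% = no enzyme wells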
# Details: Biochemical Sfp PPTase activity
# In short: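 Step 1, compound plus 15 nM Sfp-PPTase, 15 min, room temperature. Step 2, add rhodamine-CoA (5 uM) and BHQ-2-YbbR (12.5 uM). Step 3, read 525/598 nm fluorescence at 0 and 30 min.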
# Potency means the concentration at half of the fitted maximal effect.
Compound,"largest response in the series, negative = inhibition",Potency
Cc1cc(C)nc(S/C=C/C(=O)c2ccccc2)n1,,20 µM (active)
CCOC(=O)C1(Cc2ccccc2C)CCCN(S(C)(=O)=O)C1 (centres undefined),-1.45% (inactive),
O=C(O)c1cccc2c1C(=O)N(C1CCCC1)C2,17.2% (inactive),
Cc1[nH]c2ccc(C(=O)N3CCN(C)CC3)cc2c1C,9.64% (inactive),
O=C(CN1CCN(c2ccc(O)cc2)CC1)NC1CCCc2ccccc21 (centres undefined),,17.8 µM (active)
COc1ccc(-c2nc(SCC(=O)N3CCCC3)n[nH]2)cc1,14.1% (inactive),
CCN(CC)c1ccc(NC(=O)CCc2nnc3ccc(N4CCCCC4)nn23)c(C)c1,2.26% (inactive),
O=S(=O)(c1ccccc1)c1nc(-c2ccccc2)oc1NCCCN1CCOCC1,11.1% (inactive),
CC(C)c1ccc(NC(=S)NNc2ccc(Cl)c(C(=O)O)c2)cc1,-24.2% (inactive),
Fc1ccc(Nc2nnns2)cc1,,8.91 µM (active)
CCCCn1c(N)c(N(CC)C(=O)c2ccccc2C(F)(F)F)c(=O)[nH]c1=O,6.91% (inactive),
O=C1C(c2ccccn2)=[N+]([O-])c2ccccc21,,56.2 µM (active)
O=C(CN1CCN(c2cccc(Cl)c2)CC1)Nc1ccc(S(=O)(=O)N2CCOCC2)cc1,13% (inactive),
O=C1Nc2cc(C(=O)N3CCC(N4CCCCC4)CC3)ccc2S/C1=C\c1ccccc1,-28.2% (inactive),
Cc1cccc(N2C(=O)c3ccc(C(=O)Nc4cccc(C(=O)O)c4)cc3C2=O)c1,8.86% (inactive),
CCc1ccc2[nH]c(=O)c(Cc3ccccc3)c(O)c2c1,0.106% (inactive),
CC1=C(C)CC2C(=O)N(c3cccc4ccccc34)C(=O)C2C1 (centres undefined),,39.8 µM (active)
O=C(Cn1cnc2ccccc21)N/N=C/c1ccco1,15.1% (inactive),
Cc1ccc2nc(-c3ccc(Br)cc3)cn2c1,17% (inactive),
C=CCn1c(CCNC(=O)c2cccs2)n[nH]c1=S,,7.94 µM (active)
CC(=O)c1c(C)[nH]c(=S)c(C#N)c1-c1ccc(F)cc1,,44.7 µM (active)
CC(=O)Nc1ccc(OCC(=O)NCc2ccc(C)cc2)cc1,11.1% (inactive),
COc1ccc(NC(=O)CSc2nncc(=O)n2N)cc1OC,9.26% (inactive),
O=C(NCCc1ccccc1Cl)C1CCC(=O)N(CCCc2ccccc2)C1 (centres undefined),-2.68% (inactive),
COc1cccc(-n2c(N)cc(=O)nc2SCC(=O)Nc2cc(C)on2)c1,21.7% (inactive),

Compound,"largest response in the series, negative = inhibition",Potency
CC(=O)c1cc(C#N)c(N2CCCCC2)nc1C,10.1% (inactive),
Cc1ccc(S(=O)(=O)NCCC(=O)Nc2cccc(S(N)(=O)=O)c2)cc1C,-1.6% (inactive),
CC(C)(C)C(=O)NC1CC2CCCC(C1)N2C(=O)Nc1ccccc1F (centres undefined),15.8% (inactive),
O=C(CSc1nc2ccccc2o1)N/N=C/c1ccccc1C(=O)O,,44.7 µM (active)
CCn1c(SCc2ccccc2)nc2c(c1=O)SCC2,11.2% (inactive),
COc1ccccc1NC(=O)CSc1nc2sc3c(c2c(=O)n1-c1ccccc1)CCN(C)C3,-13.2% (inactive),
Cc1oc2cc3oc(=O)ccc3cc2c1C,6.39% (inactive),
CN(Cc1ccccc1)Cc1ccccc1F,,50.1 µM (active)
COC(=O)c1c(NC(=O)c2ccc(S(=O)(=O)N3CCOCC3)cc2)sc2c1CCN(C(C)C)C2,6.28% (inactive),
CCOC(=O)[C@H]1[C@H]2COc3cc(OC)ccc3[C@@H]2N2C(=O)N(c3ccc(Br)cc3)C(=O)[C@@]12C,5.98% (inactive),
O=C(Oc1ccccc1C(=S)N1CCCCC1)c1cc([N+](=O)[O-])cc([N+](=O)[O-])c1,,31.6 µM (active)
CCc1nccn1CCC(=O)N1CCCC(N2CCN(c3ccccc3F)CC2)C1 (centres undefined),1.37% (inactive),
CCOc1ccc(CNC(=O)CCC(=O)N2CCSc3ccccc32)cc1,11.6% (inactive),
C[C@H](NC(=O)c1nc[nH]c1C(=O)NCC(=O)OC(C)(C)C)c1ccccc1,10.2% (inactive),
CCOC(=O)COn1c(=O)c(-c2ccc(OCC)cc2)[n+]([O-])c2ccccc21,1.13% (inactive),
CC(=O)Oc1cccc(C(=O)Nc2ccccc2NC(=O)c2cccc(OC(C)=O)c2)c1,11.7% (inactive),
O=C(CN1CCOCC1)N/N=C/c1ccc(-c2ccc(Br)cc2)o1,-29.3% (inactive),
COc1ccc(OC)c(-n2c(-c3ccn[nH]3)n[nH]c2=S)c1,-5.99% (inactive),
COc1ccc2c3c1OC1CC(O)C=C[C@@]31CCN(C)C2 (some centres undefined),17% (inactive),
Brc1ccccc1/C=N/Nc1nc2ccccc2o1,-1.43% (inactive),
CN(CCc1ccccn1)C1CCCN(S(=O)(=O)c2ccccc2Cl)C1 (centres undefined),8.81% (inactive),
COc1ccc(N(Cc2cc3cc(OC)ccc3[nH]c2=O)S(C)(=O)=O)cc1,-8.56% (inactive),
O=C(NCc1ccccn1)[C@]1(C(F)(F)F)C[C@H](CCc2ccccc2)CCCO1,-24.4% (inactive),
CCOC(=O)C1(Cc2cccc(OC)c2)CCN(Cc2csc(C(C)=O)c2)CC1,5.75% (inactive),
